# Data: PubChem BioAssay AID651965 (National Center for Advancing Translational Sciences (NCATS), 2013)
# About 6,400 (1.9%) of roughly 340,000 compounds were called active. Not shown: some 4% with an inconclusive outcome. The full list was thinned out, with actives kept by preference. Values without a mark were called inactive. Calls follow the shape of the dose curve; as a rule, active = well fitted falling curve with a large enough effect; inconclusive = small, poorly fitted or top-dose-only effect; inactive = no such curve, though single readings can be large or run the other way.
# Biological target: ATP-dependent Clp protease proteolytic subunit (Bacillus subtilis (strain 168)) (UniProt P80244)
# Sequence (P80244 whole entry, looked up): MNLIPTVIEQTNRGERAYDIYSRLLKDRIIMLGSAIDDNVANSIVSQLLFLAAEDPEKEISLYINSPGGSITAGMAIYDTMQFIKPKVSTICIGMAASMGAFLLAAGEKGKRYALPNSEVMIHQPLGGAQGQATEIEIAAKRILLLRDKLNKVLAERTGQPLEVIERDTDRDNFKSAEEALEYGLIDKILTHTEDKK
# Assay: qHTS Assay for Activators of ClpP; also: the source files actives as falling curves though it sought activators and does not explain the sign; nearly all actives have a fitted effect of over 65% in size
# Details: purified B. subtilis ClpP, FRET peptide cleavage, 20 min; series mostly up to 57.5 µM; activity change, negative = active: at the top concentration
# Text: The Clp protease proteolytic subunit (ClpP) is the core unit of the Clp complex belonging to the peptidase family S14 that hydrolyzes protein into small peptides in the presence of ATP and magnesium. It is ubiquitously expressed and is the major protease in bacteria. […] Unlike common antibiotics that simply interfere with the essential enzyme activity, ADEP binding activates the ClpP core in the absence of the regulatory Clp-ATPases leading to uncontrolled proteolysis and eventually cell death. Activators binding to the docking site on ClpP can also block formation of the ClpXP and ClpA/C-P holoenzyme complexes interfering with the normal biological functions of ClpP and thus have the potential to become new anti-microbials.
# To identify activators of ClpP, a FRET based quenching reversal assay was developed using a purified B. subtilis ClpP and a decapeptide substrate (FRET-FV). The FRET-FV is tagged with a fluorescent molecule amino benzoic acid (donor) at the N-terminus and a nitrotyrosine quencher (acceptor) at the C-terminus. FRET-FV cleaves upon activation of ClpP with ADEP treatement and reverses the quenching effect of the nitrotyrosine causing an increase in fluorescence emission signal at 430nm. This assay was used to screen the Molecular Libraries Small Molecule Repository (MLSMR).
# NIH Molecular Libraries Probe Production Centers Network [MLPCN]
# NIH Chemical Genomics Center [NCGC]
# Assay Submitter (PI): Michael Maurizi, National Cancer Institute
# Two and a half microL/well of purified enzyme solution (final concentrations 10 microg/mL B. subtilis ClpP in 100 mM Tris/HCl pH8, 100 mM KCl, 0.05% low protease BSA, 2.5% glycerol, 0.01% Tween-20 buffer) was dispensed into 1536-well assay plates (Greiner, black solid, medium-binding plates) with Aurora Discovery BioRAPTR Flying Reagent Dispenser (FRD, Beckton-Dickenson). Compound solution (23 nL) was transferred to the assay plate using Kalypsys pin tool equipped with a 1536-pin tool. […] FRET signals at time 0 and after 20 min room temperature incubation were obtained using the PerkinElmer Envision plate reader with 320nm excitation and 430nm emission filters. Delta FRET value (Time 20 - Time 0) was calculated and normalized to the delta FRET value of positive control ADEP (5.8 microM final concentration) and negative control DMSO and no enzyme wells.
# Potency is read from the fitted curve at half-maximal effect.
SMILES,"activity change, negative = active [%]",Potency
CCOc1cc(-c2nc3cc(C)ccn3c2NCC2CCCO2)ccc1O (stereo not drawn),–,28.2 µM (active)
CC1=CC(C)(C)Nc2ccc(OC(=O)CN3C(=O)C4CCCCC4C3=O)cc21 (stereo not drawn),-0.0791,–
COc1cccc(/C=N/NC(=O)CNC(=O)c2ccc(S(=O)(=O)N3CCOCC3)cc2)c1OC,–,31.6 µM (active)
OC(c1ccccc1)c1nc(-c2cnc3ccccc3c2)cs1 (stereo not drawn),-21.1,–
CCCCNC(=O)Cn1c(SCc2cccc(Cl)c2)nc2ccncc21,-5.3,–
O=c1c2[nH]c3ccc(Cl)cc3c2ncn1Cc1ccccn1,-14.7,–
O=C(NC1CC1)c1cccc(Br)c1,0.467,–
Cc1ccc(NC(=O)Cn2sc3ccccc3c2=O)cc1,-1.89,–
CC=CCn1c(SCCCc2ccccc2)nc2c1c(=O)[nH]c(=O)n2C,-0.218,–
NC(=O)c1ccc(NC(=O)COC(=O)c2c3c(nc4ccccc24)/C(=C\c2ccc4c(c2)OCO4)CCC3)cc1,1.3,–
Cc1cccc(CN2CCN(C3CN(Cc4cn(Cc5ccccc5F)nn4)S(=O)(=O)C3)CC2)c1 (stereo not drawn),-1.38,–
CN1CCc2c(sc3c2c(NCc2ccco2)nc2nnnn23)C1,–,17.8 µM (active)
Cc1ccc(Cc2c(-c3ccc(C)cc3)nc3c4ccccc4ccn23)cc1,-5.5,–
Cc1cccc(C(=O)NC(=S)N2CCN(c3ccc([N+](=O)[O-])cc3)CC2)c1,0.049,–
Nc1ncnc2c1ncn2[C@@H]1O[C@H](C(=O)NCC(F)(F)F)[C@@H](O)[C@H]1O,1.54,–
CCOc1ccc(NC(=O)N(CC(C)C)CC(C)C)cc1,0.546,–
O=C(CN1C(=O)c2cccc3cccc(c23)C1=O)N1CCCCC1,–,14.1 µM (active)
[O-][n+]1onc2c1CCc1[nH]c(-c3ccccc3)nc1-2,–,28.2 µM (active)
CC(C)C(C)NC(=O)COc1ncnc2ccccc12 (stereo not drawn),–,11.2 µM (active)
CCSc1nc(-c2ccc(OC)cc2)cc(-c2ccc(OC)cc2)c1C#N,–,22.4 µM (active)
Cc1cc(OCC(=O)NCC(O)c2ccccc2)c2c(C)c(C)c(=O)oc2c1 (stereo not drawn),3.71,–
Nc1ncnc2nnsc12,-12.1,–
COc1ccc(C(=O)C(OP(=O)(OC)OC)c2ccccc2OC)cc1 (stereo not drawn),-1.26,–
Cc1ccc(Cn2c(C)c(C(=O)NCc3ccccc3C(F)(F)F)sc2=O)cc1,-1.3,–

SMILES,"activity change, negative = active [%]",Potency
COc1ccc2nc(/N=C(\N)NC(=O)Nc3ccccc3)nc(C)c2c1,–,14.1 µM (active)
O=S1(=O)CC(N2CCC(Cc3ccccc3)CC2)CN1Cc1ccccc1 (stereo not drawn),-0.381,–
CCCCc1nc2ccc(F)cc2cc1C,-3.04,–
NC(=O)c1ccc(Nc2ccc3nonc3c2[N+](=O)[O-])cc1,0.816,–
O=C(COc1ncnc2ccccc12)NC(=O)NCc1ccccc1,-0.394,–
COc1cccc(NC(=O)C2(C)CCN2C(=O)CCC2CCCC2)c1 (stereo not drawn),-0.927,–
Nc1ccccc1-c1nc2ccncc2[nH]1,3.69,–
COCCCNc1ccn2nc(-c3ccc(CC(C)C)cc3)cc2n1,4.13,–
CC(C)C1CCN(C(=O)C2CCC(=O)N(C3CCCCCC3)C2)CC1 (stereo not drawn),1.03,–
COc1ccc(-c2ccc3[nH]c4c(c3c2)CCN2C[C@H]3[C@H](C)ON(C)[C@H]3C[C@@H]42)cc1,-10.6,–
Clc1ccccc1SCc1nc2ccccc2[nH]1,-2.24,–
O=C(NCc1ccccc1)c1ccc2c(c1)nc1n2CCCCC1,-5.59,–
COc1ccc(-n2nnnc2CNC(=O)c2ccc3ccccc3c2)cc1,-16,–
CCOC(=O)C(Cc1ccc(N)cc1)N1C(=O)c2ccccc2C1=O (stereo not drawn),0.524,–
CN(C)c1ccc(/C=C/c2sc3ccccc3[n+]2CCCCBr)cc1,0.0357,–
CCOC(=O)c1ccn(S(=O)(=O)c2ccc(C)cc2)c1-c1ccccc1,-0.322,–
Cc1cc2c(cc1C)N1C(=O)c3cc4ccccc4cc3NC(=O)C1C(=O)N2 (stereo not drawn),-2.06,–
COc1ccc(CNC(=O)c2cc3cccc(OC)c3oc2=O)cc1,0.159,–
Cc1ccc(-n2nc(CO)c(C(=O)NCCc3ccccc3)n2)cc1,–,10 µM (active)
CN(C)c1ccc(-c2nnc(-c3cccnc3)o2)cc1,0.624,–
CCOC(=O)c1cc2cc3ccccc3cc2oc1=O,1.97,–
COCCn1c(=O)[nH]c2cc(C(=O)NCc3cccnc3)ccc2c1=O,–,28.2 µM (active)
CCOC(=O)c1ccc(Nc2cc3ccccc3c(=O)[nH]2)cc1,-23.8,–
O=C(NNC(=O)C1CCN(c2ncccn2)CC1)c1ccccc1,-19.4,–
